Assay results published in PubChem BioAssay (Tox21).
Where “and” joins values, the source holds several entries; their conditions need not be identical. Equal values may be shown once. Inconclusive results are not listed. Where a call stands in place of a potency, no number is given. Where a structure was tested more than once in an assay, its records may differ in their call. Calls of active or inactive are those of the source. Unless noted, calls follow the shape of the dose curve; as a rule, active = well fitted curve in the direction sought with a large enough effect in the repeat runs; inconclusive = weak or mixed curves; inactive = no such curve, though single readings can be large; an effect the other way counts as inactive or inconclusive.

Key:
[1] = target: Thyrotropin receptor (Homo sapiens) (UniProt P16473); assay: qHTS assay to identify small molecule agonists of the thyroid stimulating hormone receptor (TSHR) signaling pathway (AID 1224843; calls by dose curve; also: nearly all actives have a fitted effect of over 45% in size)
Method in brief: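 TSHR-HEK293 cells in agonist mode, 30 min room-temperature step, then cAMP measured by competitive HTRF (cAMP-d2 with anti-cAMP cryptate) after 1 h at room temperature. Tested at 15 concentrations in triplicate.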

[2] = qHTS assay to identify small molecule agonists of the hypoxia (HIF-1) signaling pathway - cell viability counter screen (AID 1224844; calls by dose curve; also: nearly all actives have a fitted effect of over 50% in size)
Method in brief: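 Luminescent ATP content (CellTiter-Glo, 30 min, room temperature) served as the viability measure in HRE-bla ME-180 cells exposed to compounds for 17 hrs in low-serum medium (0.5% dialyzed FBS).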

[3] = qHTS assay to identify small molecule agonists of H2AX (AID 1224845; active = well fitted activation curve with a large enough effect in the signal ratio in the repeat runs, not every such curve was filed as active; the % refers to the signal ratio)
Method in brief: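 Wild-type CHO-K1 cells, plated overnight, exposed 3hr at 37C to 15 concentrations (0.76% DMSO final). Lysed, then HTRF anti-pH2AX (S139) cryptate and anti-H2AX-d2 antibodies, 24 hr room temperature; 665/620 nm emission read.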

[4] = qHTS assay to identify small molecule agonists of the hypoxia (HIF-1) signaling pathway (AID 1224846; active = well fitted activation curve with a large enough effect in the signal ratio in the repeat runs, not every such curve was filed as active; the % refers to the signal ratio)
Method in brief: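 Measured by blue/green FRET after loading CCF4-AM: beta-lactamase expressed from a hypoxia response element in ME-180 cells. Test agents were delivered in DMSO and left 17 hrs; cells had been plated 5 hrs earlier in low-serum (0.5% dialyzed FBS) medium.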

[5] = qHTS assay to identify small molecule agonists of H2AX - cell viability counter screen (AID 1224847; calls by dose curve; also: top concentration of the series differs between compounds; nearly all actives have a fitted effect of over 30% in size)
Method in brief: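 Read-out: CellTiter-Glo luminescence, 30 min RT. Cells: wild-type CHO-K1, 1000/well, 10% FBS, plated overnight at 37C. Treatment: 15 concentrations, 3 hr, 37C, 0.76% DMSO.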

[6] = qHTS assay to identify small molecule antagonists of the estrogen related receptor (ERR) signaling pathway from Tox21 library (AID 1224848); also: nearly all actives have a fitted effect of over 50% in size
Method in brief: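 ERR reporter cell line (from NTP) seeded 2,000 cells/well, rested 6 h at 37 C/5% CO2, then pin-dosed with compounds in DMSO. After 18 h at 37 C, ONE-Glo added; luminescence read after 30 min at room temperature.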

[7] = qHTS RealTime-Glo MT Cell Viability Assay in HepG2 cells - 24 hour (AID 1224867); also: nearly all actives have a fitted effect of over 50% in size; also: potency is read from the fitted curve at half-maximal effect
Method in brief: (§1)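 HepG2 suspension premixed with RealTime-Glo reagents is plated at 600 cells per well and left 5 h at 37 C/5% CO2. Compounds in DMSO then go in, and bioluminescence reflecting viable cell number is recorded over 40 h.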

[8] = qHTS RealTime-Glo MT Cell Viability Assay in HEK293 cells - 32 hour (AID 1224868); also: nearly all actives have a fitted effect of over 50% in size; also: potency is read from the fitted curve at half-maximal effect
Method in brief: (§2)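 Reads taken at 0, 8, 16, 24, 32 and 40 h from the same wells. HEK293 cells (600/well) carried RealTime-Glo reagents from seeding, with compound added after a 5 h settle at 37 C.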

[9] = A CellTox Green Cytotoxicity Assay to monitor cytotoxicity in HEK293 cells - 0 hour (AID 1224869); also: nearly all actives have a fitted effect of over 50% in size
Method in brief: (§3)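 Each value comes from one timepoint of a single continuous run in which HEK293 cells with CellTox Green were exposed to compound for up to 40 h at 37 C, dye fluorescence rising with cell death.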

[10] = qHTS RealTime-Glo MT Cell Viability Assay in HepG2 cells - 40 hour (AID 1224870); also: nearly all actives have a fitted effect of over 50% in size
Method in brief: (§4)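 HepG2 cells (600/well) mixed with RealTime-Glo MT reagent, settled 5 h at 37 C/5% CO2 before compound addition. Nonlytic NanoLuc luminescence from viable-cell prosubstrate reduction read repeatedly during 40 h treatment at 37 C.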

[11] = A CellTox Green Cytotoxicity Assay to monitor cytotoxicity in HEK293 cells - 40 hour (AID 1224871); also: nearly all actives have a fitted effect of over 45% in size
Method in brief: as §3

[12] = qHTS RealTime-Glo MT Cell Viability Assay in HEK293 cells - 16 hour (AID 1224872)
Method in brief: as §2

[13] = qHTS RealTime-Glo MT Cell Viability Assay in HepG2 cells - 8 hour (AID 1224873); also: nearly all actives have a fitted effect of over 55% in size; also: potency is read from the fitted curve at half-maximal effect
Method in brief: as §4

[14] = qHTS RealTime-Glo MT Cell Viability Assay in HEK293 cells - 40 hour (AID 1224874); settings: RealTime-Glo luminescence; max response: stronger effect = lower value; also: nearly all actives have a fitted effect of over 50% in size; also: potency is read from the fitted curve at half-maximal effect
Method in brief: (§5)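 qHTS format; HEK293 cells with NanoLuc/prosubstrate reagent, 37 C/5% CO2 for 5 h pre-dosing; compounds 23 nL in DMSO; luminescence at each time point reflects viable cells.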

[15] = A CellTox Green Cytotoxicity Assay to monitor cytotoxicity in HEK293 cells - 24 hour (AID 1224875); also: series mostly up to about 77 µM; nearly all actives have a fitted effect of over 45% in size
Method in brief: as §3

[16] = A CellTox Green Cytotoxicity Assay to monitor cytotoxicity in HepG2 cells - 16 hour (AID 1224876); also: nearly all actives have a fitted effect of over 45% in size
Method in brief: (§6)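 Continuous culture of HepG2 cells with a membrane-impermeant DNA dye; rising fluorescence marks dead cells. Compound exposure lasted up to 40 h at 37 C, with reads every 8 h from 0 h.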

[17] = qHTS RealTime-Glo MT Cell Viability Assay in HepG2 cells - 32 hour (AID 1224877); also: nearly all actives have a fitted effect of over 55% in size
Method in brief: as §1

[18] = A CellTox Green Cytotoxicity Assay to monitor cytotoxicity in HepG2 cells - 24 hour (AID 1224878); also: nearly all actives have a fitted effect of over 45% in size
Method in brief: as §6

[19] = A CellTox Green Cytotoxicity Assay to monitor cytotoxicity in HepG2 cells - 40 hour (AID 1224879); also: nearly all actives have a fitted effect of over 40% in size
Method in brief: as §6

[20] = qHTS RealTime-Glo MT Cell Viability Assay in HEK293 cells - 0 hour (AID 1224880)
Method in brief: as §5

Thyrotropin receptor (Homo sapiens), sequence (P16473 whole entry, looked up): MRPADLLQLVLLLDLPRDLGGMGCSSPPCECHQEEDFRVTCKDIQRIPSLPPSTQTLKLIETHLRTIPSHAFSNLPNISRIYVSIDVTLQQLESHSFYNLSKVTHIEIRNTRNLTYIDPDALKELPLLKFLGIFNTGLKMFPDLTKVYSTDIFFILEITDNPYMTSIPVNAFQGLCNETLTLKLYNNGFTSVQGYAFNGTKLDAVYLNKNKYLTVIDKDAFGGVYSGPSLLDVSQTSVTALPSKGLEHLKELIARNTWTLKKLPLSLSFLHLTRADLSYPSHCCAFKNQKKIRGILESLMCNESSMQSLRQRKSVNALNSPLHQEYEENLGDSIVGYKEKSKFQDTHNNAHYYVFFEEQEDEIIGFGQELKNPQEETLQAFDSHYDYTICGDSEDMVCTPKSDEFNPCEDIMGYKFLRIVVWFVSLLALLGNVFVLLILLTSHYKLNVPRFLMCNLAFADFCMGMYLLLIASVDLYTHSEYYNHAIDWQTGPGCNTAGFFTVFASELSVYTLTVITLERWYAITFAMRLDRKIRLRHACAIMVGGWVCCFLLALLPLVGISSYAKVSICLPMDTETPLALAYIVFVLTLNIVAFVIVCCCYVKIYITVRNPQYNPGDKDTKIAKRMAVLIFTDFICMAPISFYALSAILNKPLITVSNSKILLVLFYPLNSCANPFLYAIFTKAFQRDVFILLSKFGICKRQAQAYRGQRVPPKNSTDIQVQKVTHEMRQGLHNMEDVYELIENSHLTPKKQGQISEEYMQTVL

SMILES: CCOCC(=O)O
- outcome [1]: inactive
- outcome [2]: inactive
- outcome [3]: inactive
- outcome [4]: inactive
- outcome [5]: inactive
- outcome [6]: inactive
- Potency [7]: inactive
- Potency [8]: inactive
- outcome [9]: inactive
- outcome [10]: inactive
- Potency [11]: inactive
- Potency [12]: inactive
- Potency [13]: inactive
- max response [14]: -1.6% (inactive) and 8.63% (inactive)
- Potency [15]: inactive
- outcome [16]: inactive
- outcome [17]: inactive
- Potency [18]: inactive
- Potency [19]: inactive
- outcome [20]: inactive

SMILES: N#Cc1ccccc1
- outcome [1]: inactive
- outcome [2]: inactive
- outcome [3]: inactive
- outcome [4]: inactive
- outcome [5]: inactive
- outcome [6]: inactive
- Potency [7]: inactive
- Potency [8]: inactive
- outcome [9]: inactive
- outcome [10]: inactive
- Potency [11]: inactive
- Potency [12]: inactive
- Potency [13]: inactive
- max response [14]: 6.77% (inactive) and 3.17% (inactive)
- Potency [15]: inactive
- outcome [16]: inactive
- outcome [17]: inactive
- Potency [18]: inactive
- Potency [19]: inactive
- outcome [20]: inactive

SMILES: OCc1ccccc1
- outcome [1]: inactive
- outcome [2]: inactive
- outcome [3]: inactive
- outcome [4]: inactive
- outcome [5]: inactive
- outcome [6]: inactive
- Potency [7]: inactive
- Potency [8]: inactive
- outcome [9]: inactive
- outcome [10]: inactive
- Potency [11]: inactive
- Potency [12]: inactive
- Potency [13]: inactive
- max response [14]: -3.29% (inactive) and 13.4% (inactive)
- Potency [15]: inactive
- outcome [16]: inactive
- outcome [17]: inactive
- Potency [18]: inactive
- Potency [19]: inactive
- outcome [20]: inactive

SMILES: CC(C)CC(=O)CC(C)CC(C)C (stereo unspecified)
- outcome [1]: inactive
- outcome [2]: inactive
- outcome [3]: inactive
- outcome [4]: inactive
- outcome [5]: inactive
- outcome [6]: inactive
- Potency [7]: inactive
- Potency [8]: inactive and 17.4 µM (active)
- outcome [9]: inactive
- outcome [10]: inactive
- Potency [11]: inactive
- Potency [12]: inactive
- Potency [13]: inactive
- Potency [14]: 15.5 µM (active)
- max response [14]: 0.688% (inactive)
- Potency [15]: inactive
- outcome [16]: inactive
- outcome [17]: inactive
- Potency [18]: inactive
- Potency [19]: inactive
- outcome [20]: inactive

SMILES: O=C1C(c2[nH]c3ccccc3c2O)=Nc2ccccc21
- outcome [1]: inactive
- outcome [2]: inactive
- outcome [3]: inactive
- outcome [4]: inactive
- outcome [5]: inactive
- outcome [6]: inactive
- Potency [7]: inactive
- Potency [8]: inactive
- outcome [9]: inactive
- outcome [10]: inactive
- Potency [11]: inactive
- Potency [12]: inactive
- Potency [13]: inactive
- max response [14]: 4.84% (inactive)
- Potency [15]: inactive
- outcome [16]: inactive
- outcome [17]: inactive
- Potency [18]: inactive
- Potency [19]: inactive
- outcome [20]: inactive

SMILES: C=C(C)CNCC
- outcome [1]: inactive
- outcome [2]: inactive
- outcome [3]: inactive
- outcome [4]: inactive
- outcome [5]: inactive
- outcome [6]: inactive
- Potency [7]: inactive
- Potency [8]: inactive
- outcome [9]: inactive
- outcome [10]: inactive
- Potency [11]: inactive
- Potency [12]: inactive
- Potency [13]: inactive
- max response [14]: 0.995% (inactive) and -23.9% (inactive)
- Potency [15]: inactive
- outcome [16]: inactive
- outcome [17]: inactive
- Potency [18]: inactive
- Potency [19]: inactive
- outcome [20]: inactive

SMILES: CC1(C)NC(=O)NC1=O
- outcome [1]: inactive
- outcome [2]: inactive
- outcome [3]: inactive
- outcome [4]: inactive
- outcome [5]: inactive
- outcome [6]: inactive
- Potency [7]: inactive
- Potency [8]: inactive
- outcome [9]: inactive
- outcome [10]: inactive
- Potency [11]: inactive
- Potency [12]: inactive
- Potency [13]: inactive
- max response [14]: 4.62% (inactive) and 21.9% (inactive)
- Potency [15]: inactive
- outcome [16]: inactive
- outcome [17]: inactive
- Potency [18]: inactive
- Potency [19]: inactive
- outcome [20]: inactive

SMILES: CCCCCCCCCCCCCCCCO
- outcome [1]: inactive
- outcome [2]: inactive
- outcome [3]: inactive
- outcome [4]: inactive
- outcome [5]: inactive
- Potency [7]: inactive
- Potency [8]: inactive
- outcome [9]: inactive
- outcome [10]: inactive
- Potency [11]: inactive
- Potency [12]: inactive
- Potency [13]: inactive
- max response [14]: -1.41% (inactive)
- Potency [15]: inactive
- outcome [16]: inactive
- outcome [17]: inactive
- Potency [18]: inactive
- Potency [19]: inactive
- outcome [20]: inactive

SMILES: CC(=O)OCc1ccco1
- outcome [1]: inactive
- outcome [2]: inactive
- outcome [3]: inactive
- outcome [4]: inactive
- outcome [5]: inactive
- outcome [6]: inactive
- Potency [7]: inactive
- Potency [8]: inactive
- outcome [9]: inactive
- outcome [10]: inactive
- Potency [11]: inactive
- Potency [12]: inactive
- Potency [13]: inactive
- max response [14]: 3.13% (inactive) and 20% (inactive)
- Potency [15]: inactive
- outcome [16]: inactive
- outcome [17]: inactive
- Potency [18]: inactive
- Potency [19]: inactive
- outcome [20]: inactive

SMILES: CC(=O)CC(C)(C)O
- outcome [1]: inactive
- outcome [2]: inactive
- outcome [3]: inactive
- outcome [4]: inactive
- outcome [5]: inactive
- outcome [6]: inactive
- Potency [7]: inactive
- Potency [8]: inactive
- outcome [9]: inactive
- outcome [10]: inactive
- Potency [11]: inactive
- Potency [12]: inactive
- Potency [13]: inactive
- max response [14]: 0.169% (inactive) and 3.54% (inactive)
- Potency [15]: inactive
- outcome [16]: inactive
- outcome [17]: inactive
- Potency [18]: inactive
- Potency [19]: inactive
- outcome [20]: inactive

SMILES: O=C(O)Cn1c(=O)n(Cc2ccc(Br)cc2F)c(=O)c2ccc(Cl)cc21
- outcome [1]: inactive
- outcome [2]: inactive
- outcome [3]: inactive
- outcome [4]: inactive
- outcome [5]: inactive
- outcome [6]: inactive
- Potency [7]: 38.9 µM (active)
- outcome [9]: inactive
- outcome [10]: inactive
- Potency [11]: inactive
- Potency [12]: inactive
- Potency [13]: 21.9 µM (active) and 8.49 µM (active)
- Potency [15]: inactive
- outcome [16]: inactive
- Potency [18]: inactive
- Potency [19]: inactive
- outcome [20]: inactive

SMILES: COC(=O)c1cccnc1
- outcome [1]: inactive
- outcome [2]: inactive
- outcome [3]: inactive
- outcome [4]: inactive
- outcome [5]: inactive
- outcome [6]: inactive
- Potency [7]: inactive
- Potency [8]: inactive
- outcome [9]: inactive
- outcome [10]: inactive
- Potency [11]: inactive
- Potency [12]: inactive
- Potency [13]: inactive
- max response [14]: 0.779% (inactive) and 5.01% (inactive)
- Potency [15]: inactive
- outcome [16]: inactive
- outcome [17]: inactive
- Potency [18]: inactive
- Potency [19]: inactive
- outcome [20]: inactive

SMILES: NCCCCCCN
- outcome [1]: inactive
- outcome [2]: inactive
- outcome [3]: inactive
- outcome [4]: inactive
- outcome [5]: inactive
- outcome [6]: inactive
- Potency [7]: inactive
- Potency [8]: inactive
- outcome [9]: inactive
- outcome [10]: inactive
- Potency [11]: inactive
- Potency [12]: inactive
- Potency [13]: inactive
- max response [14]: -0.521% (inactive) and 1.93% (inactive)
- Potency [15]: inactive
- outcome [16]: inactive
- outcome [17]: inactive
- Potency [18]: inactive
- Potency [19]: inactive
- outcome [20]: inactive

SMILES: CCNc1ccccc1
- outcome [1]: inactive
- outcome [2]: inactive
- outcome [3]: inactive
- outcome [4]: inactive
- outcome [5]: inactive
- Potency [7]: inactive
- Potency [8]: inactive
- outcome [9]: inactive
- outcome [10]: inactive
- Potency [11]: inactive
- Potency [12]: inactive
- Potency [13]: inactive
- max response [14]: 0.38% (inactive) and 24% (inactive)
- Potency [15]: inactive
- outcome [16]: inactive
- outcome [17]: inactive
- Potency [18]: inactive
- Potency [19]: inactive
- outcome [20]: inactive
